Reference: PubChem BioAssay
Potency and affinity values are given separately. Calls of active or inactive are those of the source. Cut-off not given; nearly all actives show IC50 up to about 0.98 µM.

Biological target: Calcium-dependent protein kinase 1 (Plasmodium falciparum (isolate 3D7)) (UniProt P62344)
Assay: PfCDPK1 kinase inhibitors, biochemical, TCAMS library (AID 1159585);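 further: inhibitors leave more ATP so luminescence rises with inhibition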
Details: recombinant PfCDPK1, Kinase-Glo ATP depletion luminescence

Sequence of Calcium-dependent protein kinase 1 (Plasmodium falciparum (isolate 3D7)) (P62344 whole entry, looked up): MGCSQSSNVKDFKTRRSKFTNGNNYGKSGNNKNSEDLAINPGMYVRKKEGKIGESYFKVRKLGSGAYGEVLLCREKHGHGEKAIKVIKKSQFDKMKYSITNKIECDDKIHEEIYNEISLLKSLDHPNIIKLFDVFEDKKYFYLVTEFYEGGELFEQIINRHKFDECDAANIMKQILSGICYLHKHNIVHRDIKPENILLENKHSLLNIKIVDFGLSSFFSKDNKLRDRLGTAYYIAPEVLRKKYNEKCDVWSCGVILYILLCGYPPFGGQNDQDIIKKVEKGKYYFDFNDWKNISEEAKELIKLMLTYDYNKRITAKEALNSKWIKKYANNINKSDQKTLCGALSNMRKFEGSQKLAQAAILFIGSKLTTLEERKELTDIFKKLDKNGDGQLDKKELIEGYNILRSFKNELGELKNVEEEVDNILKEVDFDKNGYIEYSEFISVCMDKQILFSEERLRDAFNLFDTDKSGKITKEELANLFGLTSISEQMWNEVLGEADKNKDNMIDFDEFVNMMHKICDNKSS

outcome, inactive:
CS(=O)(=O)c1ccc(-c2cncc(Cl)n2)cc1
Cc1cccc2[nH]c(-c3cccc(-c4ccc(NC(=O)C(C)(C)c5ccccn5)cc4)c3)nc12
CN1CCc2ccc(NC(=O)Nc3ccc(Cl)c(Cl)c3)cc2C1
CCCCCCCCn1c2c(c(=N)c3c1CCC3)CCC2
Cc1cc(N2CCCN(C)CC2)nc(Nc2ccc(Cl)cc2)n1
N#CCSc1nnc(-c2ccccc2)c2ccccc12
CC(=O)N1CCC(C(=O)Nc2ccc(-c3cccc(-c4nc5ccc(C(F)(F)F)cc5[nH]4)c3)cc2)CC1
Cc1cc(N[C@@H](CC(C)C)C(=O)NCCOc2ccccc2)nc(NCCOc2ccccc2)n1
O=C(Nc1cccc(CN2CCCN(Cc3ncc[nH]3)CC2)c1)c1ccc(Cl)c(Cl)c1
O=C(NC1CCCCC1)c1csc(C2CCCN(C(=O)c3ccc(O)c(-c4cccc(C(F)(F)F)c4)c3)C2)n1 (stereo unspecified)
CC(=O)c1ccc(O)c(CC(O)CO)c1 (stereo unspecified)
O=C(/C=C/c1cc(C(F)(F)F)ccc1F)NCCCCCN1CCC(c2c[nH]c3ccccc23)CC1
Cc1nc2c(-n3cc(Cn4ccnc4)c4ccccc43)ncnc2n1-c1ccc(Cl)cc1Cl
Cc1cc(NC(=O)c2ccco2)ccc1OC1CCN(Cc2ccc(F)cc2)CC1
Cc1cc(CN2CCCC(OC(c3ccc(F)cc3)c3ccc(F)cc3)C2)ccc1O (stereo unspecified)
NC(N)=NN=CC(=O)Nc1cc([N+](=O)[O-])cc([N+](=O)[O-])c1
